Structures are written as SMILES. About 83,000 compounds went through this panel and 20% of them were active in at least one assay; those are over-represented in the sample as a whole.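 Plates (96-well) were seeded with cells, treated with compound at one concentration, and incubated for 48 hours before percent growth was determined.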 Unmarked numbers belong to inactive results. Activity calls are given as the source filed them. How the source made its calls: active means growth percent below 10; inactive means the rest.

For 12 molecules, growth results are on record in PubChem BioAssay (NCI).

Experiment in all cases: NCI-60 one-dose screen, 48 h (100 = growth as untreated, 0 = no growth, -100 = all killed)
The subject of one test is SR leukemia. To be noted: 10 µM unless noted.
The next test concerns RPMI-8226 leukemia. To be noted: 10 µM unless noted.
The subject of a further test is OVCAR-8 ovarian. To be noted: 10 µM unless noted.
A further test concerns OVCAR-5 ovarian. The conditions noted are these: 10 µM unless noted.
In a further test the test system is OVCAR-4 ovarian. To be noted: 10 µM unless noted.
The next test has as its system IGROV1 ovarian. To be noted: 10 µM unless noted.
The next test relates to OVCAR-3 ovarian. To be noted: 10 µM unless noted.
For another test, the system named is HS 578T breast. The conditions noted are these: 10 µM.
The next test relates to NCI/ADR-RES ovarian. The conditions noted are these: 10 µM unless noted.
A further test concerns T-47D breast. To be noted: 10 µM unless noted.
Another test concerns BT-549 breast. The conditions noted are these: 10 µM unless noted.
The test system of the next test is MDA-MB-435 melanoma. To be noted: 10 µM unless noted.
The subject of another test is SW-620 colon. The conditions noted are these: 10 µM unless noted.
In the next test the test system is MCF7 breast. To be noted: 10 µM unless noted.
For a further test, the system named is HCT-116 colon. To be noted: 10 µM unless noted.
In the next test the test system is HCC-2998 colon. To be noted: 10 µM.
A further test relates to KM12 colon. The conditions noted are these: 10 µM unless noted.
In another test the test system is SK-OV-3 ovarian. The conditions noted are these: 10 µM unless noted.

With `Nc1c(C(=O)c2ccccc2)sc2nc(-c3cccs3)ccc12`, the growth in the test with SR leukemia was 30.5%; in the test with RPMI-8226 leukemia, 21.4%; in the test with OVCAR-8 ovarian it was 28.9%; in the test with OVCAR-5 ovarian, 66.9%; with OVCAR-4 ovarian it was 57.3%; in the test on IGROV1 ovarian it was 46.5%. Further, the growth in the test on OVCAR-3 ovarian was 9.4% (active); with HS 578T breast it was 34.3%; in the test on NCI/ADR-RES ovarian, 3.97% (active); in the test on T-47D breast, 41.8%; with BT-549 breast, 59.6%; in the test with MDA-MB-435 melanoma, -5.48% (active). Also, the growth with SW-620 colon was 28.4%; in the test with MCF7 breast, 34.2%; with HCT-116 colon it was 13.3%; with HCC-2998 colon it was 32.3%; in the test on KM12 colon it was 28.3%.

Take `COc1ccc(COc2cc3oc(=O)c4cc(C(C)O)ccc4c3cc2OC)cc1` (stereo not given): the growth is 18.6% in the test with SR leukemia; 68% in the test on RPMI-8226 leukemia; 25% in the test on OVCAR-8 ovarian; 86% in the test with OVCAR-5 ovarian; 53.8% in the test with OVCAR-4 ovarian; 40.5% in the test with SK-OV-3 ovarian. For the same molecule, the growth in the test on OVCAR-3 ovarian was 58.6%; with NCI/ADR-RES ovarian it was 56.1%; in the test with T-47D breast it was 44.2%; in the test on BT-549 breast it was 59.8%; with MDA-MB-435 melanoma, 3.55% (active); with SW-620 colon it was 49.7%. Moreover, the growth in the test on MCF7 breast is 45.6%; in the test with HCT-116 colon, 49%; in the test with KM12 colon it was 53%.

In the case of `COC(=O)CCCNc1c(-c2c(O)c(O)cc3c(O)c(-c4c(C)cc5c(-c6nc7ccccn7c6NCCCC(=O)OC)c(O)c(O)cc5c4O)c(C)cc23)nc2ccccn12`, the growth was 24.3% with SR leukemia; 22.5% in the test on RPMI-8226 leukemia; 51.4% with OVCAR-8 ovarian; 119% with OVCAR-5 ovarian; 98.6% with OVCAR-4 ovarian; 34.8% in the test on IGROV1 ovarian. The growth with OVCAR-3 ovarian is 64.6%; in the test on HS 578T breast it was 34.5%; in the test with NCI/ADR-RES ovarian it was 100%; in the test on T-47D breast, 26.1%; in the test with BT-549 breast, 16%; in the test on MDA-MB-435 melanoma, 20.7%. In addition, the growth with SW-620 colon was 60.1%; with MCF7 breast, 18.2%; in the test on HCT-116 colon, 7.23% (active); in the test on HCC-2998 colon, 71.6%; with KM12 colon it was 31.8%.

Turning to `O=C(NO)c1ccc(Cn2c(=O)n(CCc3ccccc3)c(=O)c3ccccc32)cc1`, the growth is 20% with SR leukemia; 25.8% in the test with RPMI-8226 leukemia; 20.2% in the test with OVCAR-8 ovarian; 76.5% in the test with OVCAR-5 ovarian; 19.2% in the test on OVCAR-4 ovarian; 41% in the test on IGROV1 ovarian. The growth is 13.8% with OVCAR-3 ovarian; 68.9% with HS 578T breast; 57.5% in the test with NCI/ADR-RES ovarian; 29% with T-47D breast; 19.1% in the test on MDA-MB-435 melanoma; 20.9% in the test with SW-620 colon. Further, the results for the growth in the test with HCT-116 colon, in the test on HCC-2998 colon and in the test with KM12 colon were 4.18% (active), 62.5% and 25.2%, respectively.

In the case of `CCCCN1C(=O)c2cccc3c(-c4ccc5c(c4)ncn5C4CCCCC4)ccc(c23)C1=O`, the growth was 91.1% with SR leukemia; 108% in the test with RPMI-8226 leukemia; 89.9% in the test with OVCAR-8 ovarian; 98.3% with OVCAR-5 ovarian; 97.6% in the test with OVCAR-4 ovarian; 108% with IGROV1 ovarian. The growth was 101% in the test on OVCAR-3 ovarian; 92.5% in the test on NCI/ADR-RES ovarian; 81.9% in the test on T-47D breast; 99.4% in the test with BT-549 breast; 109% in the test with MDA-MB-435 melanoma; 107% in the test with SW-620 colon. In addition, the growth is 96.7% in the test with MCF7 breast, 91.7% in the test with HCT-116 colon, 102% with HCC-2998 colon and 92.2% in the test on KM12 colon.

Turning to `CC(C)OP(=O)(CCC(=O)c1c[nH]c2ccccc12)OC(C)C`, the growth in the test with SR leukemia is 100%; in the test with RPMI-8226 leukemia, 73.5%; in the test on OVCAR-8 ovarian, 91.8%; with OVCAR-5 ovarian, 107%; in the test on OVCAR-4 ovarian it was 105%; with IGROV1 ovarian, 106%. In addition, the growth was 106% in the test on OVCAR-3 ovarian; 86.6% in the test on HS 578T breast; 103% in the test with NCI/ADR-RES ovarian; 89.5% in the test on T-47D breast; 117% with BT-549 breast; 105% with SW-620 colon. For the same molecule, the growth with MCF7 breast is 100%; in the test on HCT-116 colon, 113%; with HCC-2998 colon it was 97.3%; in the test on KM12 colon, 99.9%.

Turning to `Nc1ccc(S(=O)(=O)O)c2cc(S(=O)(=O)O)cc(O)c12`, the growth in the test with SR leukemia was 105%; in the test on RPMI-8226 leukemia, 102%; in the test with OVCAR-8 ovarian it was 105%; with OVCAR-5 ovarian, 102%; with OVCAR-4 ovarian, 109%; in the test with IGROV1 ovarian it was 107%. For the same molecule, the growth was 113% with OVCAR-3 ovarian; 103% in the test with HS 578T breast; 105% with NCI/ADR-RES ovarian; 120% in the test with T-47D breast; 99% in the test with BT-549 breast; 110% with MDA-MB-435 melanoma. Also, the growth in the test on SW-620 colon is 107%; in the test on MCF7 breast, 104%; in the test with HCT-116 colon, 93.7%; in the test with HCC-2998 colon, 117%; in the test with KM12 colon, 102%.

Regarding `CC1=CC2c3oc(-c4ccccc4)c(C(=O)c4ccccc4)c3CNC2C=C1` (stereo not given), the growth in the test on SR leukemia is 89.6%; in the test with RPMI-8226 leukemia, 105%; in the test with OVCAR-8 ovarian, 83.6%; with OVCAR-5 ovarian, 88.8%; with OVCAR-4 ovarian, 117%; in the test on SK-OV-3 ovarian it was 83.3%. The growth in the test on OVCAR-3 ovarian was 106%; with NCI/ADR-RES ovarian it was 94.6%; in the test on T-47D breast, 91.3%; with BT-549 breast, 103%; in the test on MDA-MB-435 melanoma, 107%; in the test on MCF7 breast it was 84.2%. Also, the growth is 92.2% with HCT-116 colon, 102% in the test on HCC-2998 colon and 101% in the test with KM12 colon.

For the molecule `CCCCCCC1(/C=N/NC(N)=O)NC(=O)NC1=O` (stereo not given), the growth with SR leukemia was 102%; in the test with RPMI-8226 leukemia it was 111%; in the test on OVCAR-8 ovarian, 105%; in the test on OVCAR-5 ovarian, 89%; in the test on OVCAR-4 ovarian it was 98%; in the test with IGROV1 ovarian it was 105%. Also, the growth in the test with OVCAR-3 ovarian was 111%; with HS 578T breast, 114%; with NCI/ADR-RES ovarian it was 100%; in the test with T-47D breast, 87.8%; in the test with BT-549 breast it was 94.1%; in the test with MDA-MB-435 melanoma it was 101%. Besides, the growth with SW-620 colon is 104%; with MCF7 breast, 91.2%; in the test on HCT-116 colon, 84.2%; in the test on HCC-2998 colon, 94.5%.

For `COc1ccc(/C(C)=C(\c2ccc(Cl)cc2)c2ccc(OCCN3CCCCCC3)cc2)cc1`, the growth in the test with SR leukemia is 1.94% (active); with RPMI-8226 leukemia, 51.2%; with OVCAR-8 ovarian, 69.1%; with OVCAR-5 ovarian, 74.3%; with OVCAR-4 ovarian it was 56.4%; with IGROV1 ovarian, 67.1%. In addition, the growth in the test on OVCAR-3 ovarian is 58.2%; with NCI/ADR-RES ovarian, 82.8%; in the test on T-47D breast, 39.6%; in the test with BT-549 breast, 63.5%; with MDA-MB-435 melanoma, 65.9%; in the test on SW-620 colon, 45%. The growth in the test on MCF7 breast is 36.5%; in the test with HCT-116 colon it was 38.3%; in the test on HCC-2998 colon it was 82.1%; in the test with KM12 colon it was 31.2%.

For the molecule `C[C@@H](Nc1cc(F)cc(F)c1)c1cc(C(=O)N(C)C)cc2c(=O)cc(N3CCOCC3)oc12`, the growth in the test with SR leukemia is 53.5%; in the test with RPMI-8226 leukemia, 84.4%; in the test on OVCAR-8 ovarian, 57.9%; in the test with OVCAR-5 ovarian, 54.5%; with OVCAR-4 ovarian, 88.2%; with IGROV1 ovarian it was -13.3% (active). Moreover, the growth with OVCAR-3 ovarian was 40%; in the test on NCI/ADR-RES ovarian, 85.4%; in the test on T-47D breast, -12.4% (active); in the test with BT-549 breast, 34.2%; in the test with MDA-MB-435 melanoma it was 64.8%; in the test with SW-620 colon it was 60.5%. The growth was 25.2% in the test with MCF7 breast, 55.8% in the test on HCT-116 colon, 55.3% with HCC-2998 colon and 66.5% in the test with KM12 colon.

Take `COc1ccc(C2OC(c3cc(-c4cc5ccccc5o4)nn3-c3ccccc3)=NN2C(C)=O)cc1` (stereo not given): the growth is 93.1% in the test with SR leukemia; 101% in the test with RPMI-8226 leukemia; 99.5% in the test with OVCAR-8 ovarian; 94% in the test on OVCAR-5 ovarian; 96.3% in the test on OVCAR-4 ovarian; 103% in the test on SK-OV-3 ovarian. Moreover, the growth in the test with OVCAR-3 ovarian was 95.3%; with NCI/ADR-RES ovarian it was 92.2%; in the test with T-47D breast it was 86.5%; with BT-549 breast, 97.2%; in the test on MDA-MB-435 melanoma it was 108%; in the test with SW-620 colon it was 107%. The results for the growth with MCF7 breast and in the test on KM12 colon were 100% and 107%, respectively.
